Screening results: PubChem, Sanford-Burnham Center for Chemical Genomics
An excerpt weighted towards active compounds, which were near 4% of everything screened.
TIM10 inh – inhibits growth of TIM10 yeast strain. inhibition, % at 10 µM. S. cerevisiae TIM10 strain growth, BacTiter-Glo luminescence, 24 h. 330,000 tested, 1.4% active;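 active = inhibition of 40% or more at the single tested concentration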;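 also: wild-type TIM10 isogenic control strain grown at permissive 25 °C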
tim10-1 inh – inhibits growth of tim10-1 mutant yeast | S. cerevisiae tim10-1 ts strain growth, BacTiter-Glo, 24 h | inhibition, % at 20 µM | 330,000 tested, 2.2% active | AID 463190;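 active = inhibition of at least 40%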;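 also: mutant grown at 25 °C; 0% = DMSO wells with yeast and 100% = wells holding no yeast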
NALP1 yeast inh – inhibitors of NALP1 inflammasome in yeast. S. cerevisiae NALP1/ASC/caspase-1 growth, X-gal OD620, 72 h. inhibition, % at 10 µM. 280,000 tested, 0.61% active. AID 2071; in the data active = inhibition mostly above about 24%, no sharp cut-off; inactive = mostly below about 32%
NALP3 yeast inh – inhibitors of NALP3 inflammasome in yeast; Yeast reconstituted NLRP3/ASC/caspase-1, beta-gal luminescence, 24 h; inhibition, % at 10 µM; 330,000 tested, 0.39% active;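 active = inhibition of 50% or more; inactive = inhibition below 50%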;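 also: plate controls were induced DMSO wells for no effect and uninduced yeast grown without galactose for full effect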
tim23-1 inh – tim23-1 yeast growth inhibition. inhibition, % at 20 µM. S. cerevisiae tim23-1 growth, BacTiter-Glo luminescence, 24 h. 330,000 tested, 1.3% active;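 active = growth inhibition of the mutant yeast at or above 50%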;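 also: temperature-sensitive mutant grown at 25 °C; plate controls were DMSO-treated mutant yeast for no effect and medium wells lacking yeast for full effect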
tim10-1 conf – confirmation of tim10-1 mutant yeast growth inhibitors | S. cerevisiae tim10-1 ts strain growth, BacTiter-Glo, 24 h | inhibition, % at 20 µM | shares compounds with tim10-1 inh | 7,400 tested, 56% active;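 active = inhibition of yeast growth at or above a set limit in either of two repeat tests at 20 µM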;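 also: tim10-1 mutant grown at permissive 25 °C to find synthetic lethal compounds; 0% = DMSO yeast wells and 100% = medium wells without yeast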
tim10 confirm – confirmation of TIM10 yeast growth inhibitors | inhibition, % at 10 µM | AID 463215 | S. cerevisiae tim10 strain growth, BacTiter-Glo luminescence, 24 h | 4,600 tested, 63% active | shares compounds with TIM10 inh;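 active = inhibition of yeast growth at or above a set limit in either of two replicates at 10 µM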;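 also: this counterscreen used the strain with wild-type TIM10; 0% = yeast with DMSO and 100% = medium wells lacking yeast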
tim23-1 conf – tim23-1 yeast growth inhibition, confirmed; shares compounds with tim23-1 inh; S. cerevisiae tim23-1 growth, BacTiter-Glo luminescence, 24 h; inhibition, % at 20 µM; 4,400 tested, 83% active; AID 463218;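 active = inhibition above about 39% in either of two replicate wells at 20 µM, limit read from the data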;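 also: temperature-sensitive tim23-1 mutant grown at 25 °C; 0% = DMSO wells with yeast and 100% = medium wells without yeast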
* = called active by the depositor; · = no result shown.

SMILES	TIM10 inh	tim10-1 inh	NALP1 yeast inh	NALP3 yeast inh	tim23-1 inh	tim10-1 conf	tim10 confirm	tim23-1 conf
Cc1cc2n(n1)C(c1ccc(O)cc1)Nc1ccccc1-2 (stereo not given)	54.6*	54.1*	17.7	9.4	50.4*	46.5*	48.5*	53.9*
Cc1ccccc1C(=O)Nc1ccc2nc3n(c(=O)c2c1)CCCC3	7.4	0.9	9.4	8.7	-0.1	·	·	·
O=C(N/C(=C/c1ccc(F)cc1)C(=O)N1CCCCC1)c1ccco1	2.0	17.5	7.8	10.4	6.1	·	·	·
Cc1ccccc1CC(=O)c1ccc(O)c(C)c1O	31.4	49.1*	5.5	-3.8	61.3*	45.5*	·	65.5*
O=C(Nc1ccc(O)cc1)c1ccccc1OCc1ccccc1	37.2	45.3*	3.8	28.1	53.5*	29.6	·	52.9*
Cc1occc1C(=O)N/N=C/c1ccc(-c2ccccc2)cc1	42.6*	58.7*	12.6	17.6	63.4*	56.4*	41.0*	56.9*
Cc1ccccc1/C(N)=N/OC(=O)c1ccc(F)cc1	72.6*	43.6*	-18.5	-14.2	73.7*	42.8*	55.8*	66.6*
CCCCOc1ccc(Nc2cc(Cl)ccc2C(=O)O)cn1	41.2*	52.1*	14.3	9.4	34.5	26.4	33.6*	·
COc1ccc(/C=N/Nc2cc(N3CCCC3)nc(N3CCCC3)n2)cc1	26.9	44.9*	19.3	14.0	67.5*	18.1	·	44.1*
Cc1oc2c(c1C(=O)c1ccccc1)C(=O)C(=O)c1ccccc1-2	50.9*	56.2*	6.9	16.2	67.8*	49.5*	53.3*	67.1*
Cn1nnnc1N=N/C(=N/Nc1ccccc1)c1ccccc1	68.9*	54.5*	12.6	44.5	74.6*	26.0	69.6*	60.3*
CC(C)C(NC(=O)c1ccccc1F)C(=O)NCCc1ccccn1 (stereo not given)	10.1	8.2	13.1	0.9	-0.2	·	·	·
COc1ccc(/C=N/NC(=O)c2ccoc2C)cc1COc1c(C)cccc1C	42.4*	40.5*	-0.4	3.8	38.9	29.8*	14.1	·
CC(=O)N1CCN(c2nnc(-c3ccccc3)c3ccccc23)CC1	-30.3	-46.1	-15.4	0.9	-58.1	·	·	·
COc1ccc(-c2cc(-c3ccccc3)c(C#N)c(=S)[nH]2)cc1	32.8	16.4	-6.2	2.3	41.3	·	·	·
CCCCN(C(=O)C1=CC=CN2CCS(=O)(=O)N=C12)c1ccccc1	-3.8	25.2	·	3.7	0.7	·	·	·
O=C1C=CC(=O)N1c1cccc(-c2ccccc2)c1	95.0*	95.1*	14.5	38.1	51.3*	97.5*	99.2*	97.8*
COc1ccc(C(=O)NCc2ccc(-n3cccc3)cc2)cc1OC	-1.6	3.9	6.4	19.0	7.7	·	·	·
O=C(CSc1ncccn1)NCC1CCCO1 (stereo not given)	2.7	-8.3	2.7	6.8	-6.0	·	·	·
COc1cc(/C=C/c2sc3ccccc3[n+]2CCCS(=O)(=O)[O-])ccc1O	31.1	45.2*	11.4	18.4	51.5*	43.9*	·	50.0*
N#CC1(NC(=O)COC(=O)c2nccnc2N)CCCCC1	-9.3	-14.7	·	12.9	-0.5	·	·	·
OC(c1ccccc1)c1ccncc1 (stereo not given)	-1.8	-7.6	·	1.5	-3.3	·	·	·
CC(C)(C)OC(=O)C[C@H]1C/C=C\C[C@H](CC(=O)N[C@H](CO)Cc2ccccc2)C(=O)N2CCC[C@H]2COC1=O	9.1	-3.2	·	15.1	6.8	·	·	·
CN1CCN(C2=Cc3cc(Cl)ccc3Sc3cc(F)ccc32)CC1	-15.2	56.8*	18.7	24.2	78.1*	39.6*	·	66.6*
CC(C)(C)c1ccc(C(=O)NCCN2CCOCC2)cc1	26.7	-4.3	·	7.0	8.9	·	·	·
SMILES	TIM10 inh	tim10-1 inh	NALP1 yeast inh	NALP3 yeast inh	tim23-1 inh	tim10-1 conf	tim10 confirm	tim23-1 conf
N/C(=N\OC(=O)c1cccc2ccccc12)c1ccc(Br)cc1	69.1*	66.5*	5.7	21.3	63.4*	61.0*	69.1*	68.3*
COc1cc(C(=O)Nc2ccccc2N2CCCCC2)cc(OC)c1OC	22.9	25.2	12.7	21.2	42.0	·	·	·
O=C(CCN1CCN(c2ccccc2)CC1)NNC(=S)Nc1ccccc1Cl	14.0	20.2	-1.3	16.3	-7.3	·	·	·
COc1ccc(-c2oc3cccnc3c2C#CC2(O)CCCCC2)cc1	41.5*	48.2*	-11.4	-12.6	58.3*	10.9	26.1	47.6*
CCCCNC(=S)NC(=O)c1ccc(Cl)cc1Cl	38.2	48.7*	-1.5	6.3	54.1*	36.5*	·	52.6*
Oc1ccccc1N=Cc1c(O)ccc2ccccc12	37.6	41.9*	18.4	28.1	66.1*	29.6	·	78.5*
COc1ccc(C(=O)NNC(=O)c2ccc3ccccc3n2)cc1	8.3	-3.3	·	17.7	-6.4	·	·	·
CCc1ccc(-c2ccc(SCC(=O)NCC3CCCO3)nn2)cc1 (stereo not given)	17.9	22.4	-16.1	-9.1	9.4	·	·	·
CCn1cc(/C=C(\NC(=O)c2cc(OC)c(OC)c(OC)c2)C(=O)NCCCN2CCOCC2)c2ccccc21	3.7	20.1	5.3	-0.4	9.4	·	·	·
CC(=O)Nc1cccc(Oc2nc(C(F)(F)F)nc3ccccc23)c1	29.0	18.0	-34.9	22.5	32.7	·	·	·
CCc1ccccc1OCC(=O)Nc1nc(-c2cccnc2)cs1	6.9	40.0	-9.2	16.0	29.4	29.4	·	·
Cc1ccc(OC(=O)CCNC(=O)c2ccccc2Cl)c(Br)c1	10.4	30.0	·	20.8	26.4	·	·	·
COc1cccc(C(=O)O/N=C(\N)c2ccc(C)cc2)c1	71.7*	56.6*	18.6	34.5	69.4*	41.2*	82.2*	70.6*
Cc1ccc(NC(=O)CN(C)S(=O)(=O)c2cccc3nsnc23)cc1	-17.0	11.1	33.9	-3.5	14.9	·	·	·
O=C(NC(=S)Nc1ccc(Br)c(Cl)c1)C1CC1	24.8	43.5*	9.0	23.6	62.2*	22.0	·	53.8*
Cc1cc(C(=O)O/N=C(\N)c2ccc(C(C)(C)C)cc2)no1	60.9*	46.9*	18.9	8.5	69.6*	58.0*	45.3*	78.0*
OCCCCC#Cc1c(-c2ccsc2)sc2ccccc12	14.0	32.9	-0.7	15.5	39.2	·	·	·
O=C(Nc1cccc([N+](=O)[O-])c1)c1ccccc1	12.0	-33.1	30.9	26.3	24.7	·	·	·
Cc1ccc(SCC(=O)OCn2nnc3ccccc3c2=O)cc1C	25.7	42.4*	8.8	1.2	67.0*	26.1	·	50.8*
O=C1c2ccccc2NC(c2ccc(-c3ccccc3F)o2)N1O (stereo not given)	10.1	20.9	·	22.0	29.7	·	·	·
